# PERK inh = blocks human PERK kinase; Q9NZJ5; CHO PERK-DD fusion, SEAP luminescence translation reporter; inhibition, % at 5.6 µM; 0.17% of 220,000 active; AID 1416;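 active = inhibition above the mean inhibition of all tested compounds plus 3 SD, set separately per screening campaign, cut at about 2.9% in these data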;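 note: PERK kinase domain activated by AP20187 dimerizer at 100 nM; 0% = DMSO with dimerizer and 100% = rapamycin at 8.4 µM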
# GRK2 aptamer HTS = human GRK2 inhibition via aptamer displacement; bead flow cytometry, FAM-aptamer displacement from GRK2; inhibition of aptamer binding, % at 10 µM; 0.59% of 330,000 active; AID 488847;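 active = inhibition of aptamer binding above 40%, roughly 3 SD of noise, on plates passing a quality check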;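 note: median bead fluorescence of bound FAM aptamer so fluorescent compounds give negative values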
# MLLE-PAM2 inh = inhibitors of microRNA-mediated deadenylation, human PABP1 MLLE binding; P11940; GST-MLLE / FITC-PAM2 fluorescence polarization; inhibition, % at 20 µM; 0.36% of 360,000 active; in the data active = inhibition above about 35%, passing the limit was not always enough;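 note: plate controls were DMSO wells with GST-MLLE for no effect and wells lacking GST-MLLE protein for full effect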
# Target sequence (P11940 whole entry, looked up): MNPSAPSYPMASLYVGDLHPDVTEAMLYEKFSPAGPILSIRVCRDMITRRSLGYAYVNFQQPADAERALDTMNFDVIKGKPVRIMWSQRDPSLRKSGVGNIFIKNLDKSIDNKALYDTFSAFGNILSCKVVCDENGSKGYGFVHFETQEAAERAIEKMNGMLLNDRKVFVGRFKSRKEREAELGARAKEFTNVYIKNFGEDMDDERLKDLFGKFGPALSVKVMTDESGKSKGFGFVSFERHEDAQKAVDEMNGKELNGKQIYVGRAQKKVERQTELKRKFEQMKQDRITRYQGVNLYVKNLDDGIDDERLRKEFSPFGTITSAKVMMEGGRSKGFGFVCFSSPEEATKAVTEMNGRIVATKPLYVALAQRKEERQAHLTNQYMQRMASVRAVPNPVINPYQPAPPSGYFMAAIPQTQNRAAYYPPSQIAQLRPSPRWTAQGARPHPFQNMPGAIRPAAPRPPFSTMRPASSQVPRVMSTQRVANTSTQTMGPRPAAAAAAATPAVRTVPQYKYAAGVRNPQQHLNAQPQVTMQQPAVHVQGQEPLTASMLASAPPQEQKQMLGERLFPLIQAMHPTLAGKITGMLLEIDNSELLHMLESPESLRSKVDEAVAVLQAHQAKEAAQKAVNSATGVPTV
# eIF4H inh = inhibitors of RNA binding by human eIF4H; AID 2012; Q15056; eIF4H fluorescence polarization binding assay; 0.94% of 290,000 active; inhibition, % at 35 µM;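 note: calls also rest on retests at 20 µM and on dose response follow-up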
# PABP FP inh = blocks human PABP binding to poly(A) RNA | inhibition, % at 35 µM | P11940 | fluorescence polarization | 1% of 290,000 active;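 note: calls also rest on retests at 20 µM and on dose response follow-up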
# GRK2 CP1 = human GRK2 inhibition confirmation, cherry pick 1; AID 504451; shares compounds with GRK2 aptamer HTS; 4% of 2,000 active; aptamer displacement, % at 10 µM; bead-bound GRK2, FAM-aptamer displacement, flow cytometry;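 active = aptamer displacement above 40%, near three times the noise of non-fluorescent compounds, on plates passing quality checks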;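 note: negative values mostly reflect intrinsic compound fluorescence rather than true enhancement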
# Aptamer quench SP = counter-screen for GRK2 aptamer inhibitors: fluorescent aptamer quenchers | shares compounds with GRK2 aptamer HTS | Carboxyfluorescein RNA aptamer on beads, flow cytometry quenching; active compounds read low | fluorescence response (% of DMSO), % at 10 µM | 2,000 tested, under 10 active | AID 504580;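 active = compounds that quench the bead-bound fluorescent RNA probe, cutting fluorescence to under half of the solvent control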;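 note: counterscreen run without GRK2 so only probe quenching by compound is measured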
# GRK2 confirm 2 = confirmation of human GRK2 inhibitors binding RNA aptamer site | inhibition of aptamer binding, % at 10 µM | 360 tested, under 10 active | shares compounds with GRK2 aptamer HTS | bead-bound GRK2, FAM-aptamer displacement, flow cytometry | AID 504782;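 active = inhibition of aptamer binding above 40%, about triple the noise seen with nonglowing compounds, on plates passing quality control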;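 note: negative values mostly come from compounds that fluoresce themselves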
# FAM quench CP2 = quenches fluorescent RNA aptamer, GRK2 hit artifact. 360 tested, under 10 active. fluorescence response vs DMSO, % at 10 µM. AID 588494. shares compounds with GRK2 aptamer HTS. carboxyfluorescein RNA aptamer beads, flow cytometry quenching; active compounds read low;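 active = response vs DMSO under 50%, meaning signal dropped by over half, treated as fluorescence quencher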;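 note: labelled aptamer on streptavidin beads without GRK2 as a quench counter-screen; 100% = bead fluorescence of DMSO wells and lower means quenching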
# Numbers without * were called inactive; · = no result shown. Compounds with a hit are over-represented: about 1.9% of the library has one in this group of screens. Unless noted, the rule behind the calls is not given here.
SMILES,PERK inh,GRK2 aptamer HTS,MLLE-PAM2 inh,eIF4H inh,PABP FP inh,GRK2 CP1,Aptamer quench SP,others
COc1ccccc1-n1cnnc1SCC(=O)N1CCN(C(=O)c2ccco2)CC1,0.3,45.0*,-13.6,0.3,-6.3,0.6,99.3,
CCOc1ccc(C(C)=O)cc1CN1C(=O)NC2(CCCCCC2)C1=O,·,83.0*,-19.6,-4.4,-22.4,-34.0,101.8,
O=[N+]([O-])c1ccc(-c2c(-c3ccccc3)ncc3ccc(F)cc23)cc1,·,100.0*,-12.9,·,·,2.6,104.1,
Nc1cc(N)nc(SCC(=O)NC2CCCCCCC2)n1,·,·,6.9,·,·,·,·,
CCCC(=O)N1CCC1(C)C(=O)NS(=O)(=O)c1cccc(Cl)c1 (stereo not drawn),·,·,-7.2,·,·,·,·,
CCn1c(=O)c2cc(C(=O)NCCCOC)sc2c2ccccc21,·,0.0,6.3,-8.3,7.9,·,·,
NC(=O)c1ncn([C@@H]2O[C@H](CNC(=O)[C@H](N)CSCc3ccccc3)[C@@H](O)[C@H]2O)n1,·,·,4.6,·,·,·,·,
O=C(Nc1ccc(S(=O)(=O)N2CCCCC2)cc1)C1CC(=O)N(c2ccccc2)C1 (stereo not drawn),·,1.0,8.6,0.5,-10.5,·,·,
CC(C)Cc1ccc(C#N)c(SCC(N)=O)n1,-0.5,75.0*,-5.7,-4.0,2.3,2.5,90.7,
O=C(Nc1ccc(F)cc1F)c1csc(-c2ccncc2)n1,-0.4,2.0,-2.3,-5.1,-1.8,·,·,
CCOCCOC(=O)C1=C(C)Nc2ccc(C)cc2S1,-0.1,0.0,31.5,-1.9,3.8,·,·,
Cc1ccccc1Cn1nc(C)c(NC(=O)c2cc3n(n2)C(C(F)F)CC(C(F)F)N3)c1C (stereo not drawn),-0.4,98.0*,3.0,-3.5,-1.0,0.0,100.1,
Cc1ccc(S(=O)(=O)C2(C(=O)Nc3ccc4c(c3)OCO4)CC2)cc1,0.0,0.0,14.6,-2.7,-8.5,·,·,GRK2 confirm 2=13.8;FAM quench CP2=98.0
CCOC(=O)/C=C1\SCC(=O)N1CC(=O)NCCc1ccc(F)cc1,1.3,0.0,-32.8,-8.6,-11.6,·,·,
CC(=O)NC(C)(c1ccccc1)c1nc(-c2cccc(C#N)c2)cs1 (stereo not drawn),·,·,-4.5,·,·,·,·,
COc1ccc(OCC(=O)OCC(=O)c2ccc(OC)c(F)c2)cc1,·,3.0,-6.3,·,·,·,·,
O=C(NCC(=O)N(c1cccnc1)C(C(=O)NC1CCCC1)c1ccccc1F)c1ccco1 (stereo not drawn),·,1.0,0.4,-5.0,2.0,·,·,
CC(C)CN1CCC(=O)N([C@H](COc2ccccc2)c2ccccc2)CC1,·,1.0,9.3,-9.8,-8.3,·,·,
O=C(NCC1CCCO1)C1CCCN(Cc2cnn(-c3ccccc3)c2-n2cccc2)C1 (stereo not drawn),-1.3,0.0,-4.0,-5.1,-5.4,-7.0,97.7,
COCCNC(=S)N/N=C1\CC(C)CC(C)(C)C1 (stereo not drawn),0.6,5.0,19.4,-3.9,4.7,·,·,
CN(CC(=O)Nc1ccccc1Cl)C(=O)COC(=O)c1cc([N+](=O)[O-])ccc1N1CCOCC1,·,2.0,-4.6,·,·,·,·,
CC1CN(S(=O)(=O)c2cccc(C(=O)Nc3ccc(S(=O)(=O)NC4=NCCCCC4)cc3)c2)CC(C)O1 (stereo not drawn),·,0.0,-32.9,·,·,-3.4,98.2,
CCOC(=O)c1c(-c2cccs2)csc1NC(=O)CSc1ncn[nH]1,0.0,90.0*,28.3,-9.2,-1.5,0.3,100.2,
O=C(O)Cn1nnc(-c2cccs2)n1,1.1,89.0*,7.2,-2.6,3.0,-1.9,100.2,
